Source: PubChem BioAssay (EPA / NIEHS)
Inconclusive results are not listed. Some structures have more than one record in an assay (separate samples or runs), and their calls can disagree. Activity calls are given as the source filed them. The calls were made as follows: active = hit-call score of the fitted dose curve at least 0.9, where 1 is the maximum; inconclusive = response in the unintended direction; inactive = score below 0.9.

The molecules below were run against Cellular tumor antigen p53 (Homo sapiens) (UniProt P04637) (assay: TOX21_p53_BLA_p5_ratio: Tox21 HCT-116 p53 Agonism Beta-lactamase Assay, Ratio, Phase 5 (AID 2283599)).
Sequence of Cellular tumor antigen p53 (Homo sapiens) (P04637 whole entry, looked up, the tested form may be a part): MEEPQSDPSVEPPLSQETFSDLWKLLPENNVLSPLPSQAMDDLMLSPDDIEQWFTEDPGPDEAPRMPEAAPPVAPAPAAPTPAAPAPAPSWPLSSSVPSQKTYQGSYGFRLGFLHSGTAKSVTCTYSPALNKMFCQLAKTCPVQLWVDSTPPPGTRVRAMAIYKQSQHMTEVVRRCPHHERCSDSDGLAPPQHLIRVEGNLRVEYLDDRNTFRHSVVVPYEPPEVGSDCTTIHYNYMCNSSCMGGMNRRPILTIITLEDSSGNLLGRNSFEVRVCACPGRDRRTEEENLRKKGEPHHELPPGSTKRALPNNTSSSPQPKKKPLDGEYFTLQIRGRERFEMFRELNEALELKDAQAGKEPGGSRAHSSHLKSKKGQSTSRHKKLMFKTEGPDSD
Text: TOX21_p53_BLA_p5 is a cell-based, single-readout assay that uses HCT116, a human intestinal cell line, […] in a 1536-well plate.TOX21_p53_BLA_p5_ratio is an assay readout measuring reporter gene via receptor activity and designed using inducible reporter (beta lactamase induction) detected with GAL4 b-lactamase reporter gene. The signal is derived from the ratio of cleaved (ch2) to uncleaved (ch1) reporter gene substrate used as the measure of target activity.Data from the assay component TOX21_p53_BLA_p5_ratio was analyzed into 1 assay endpoint. This assay endpoint, TOX21_p53_BLA_p5_ratio, was analyzed in the positive analysis fitting direction relative to DMSO as the negative control and baseline of activity. Using a type of inducible reporter, gain-of-signal activity can be used to understand changes in the reporter gene as they relate to the gene TP53. Furthermore, this assay endpoint can be referred to as a primary readout, because this assay has produced multiple assay endpoints and this ratio serves a reporter gene function to understand target activity. To generalize the intended target to other relatable targets, this assay endpoint is annotated to the DNA binding intended target family, where the subfamily is tumor suppressor.
Thawing Method: Place 14 mL of pre-warmed thaw medium into a 15 mL of conical tub. Remove the vial of cells to be thawed from liquid nitrogen and thaw rapidly by placing at 37C in a water bath with gentle agitation for 1-2 minutes. Decontaminate the vial by wiping with 70% ethanol before opening in a biological safety cabinet. Transfer the vial contents drop-wise into 14 mL of thaw medium in a sterile 15-mL conical tub. Centrifuge cells at 900 rpm for 4 minutes and resuspend in thaw medium. Transfer contents to the T75 tissue culture flask containing Thaw Medium and place flask in a humidified 37C/5% CO2 incubator. Switch to growth medium at first passage.Propagation Method: Aspirate medium, rinse once in DPBS, add 0.25% Trypsin/EDTA and swirl to coat the cell evenly. Add an equal volume of Growth Medium to inactivate Trypsin after 2-3 minutes incubation at 37C. Centrifuge cells at 900 rpm for 4 minutes and resuspend in growth medium. Cell should be passage or fed at least twice a week.Assay Protocol: Harvest cells from culture in growth medium and resuspend in assay medium. 2.2 Dispense 4000 cells/5 uL/well into 1536-well black/clear bottom plates using a Multidrop dispenser. After the cells were incubated at 37C for 5 hours, 23 nL of compounds dissolved in DMSO were transferred to the assay plate by a PinTool resulting in a 217-fold dilution. Incubate the plates for 16 hours at 37C, 5% CO2. Add 1 uL of 6X LiveBLAzer FRET B/G (CCF4-AM) Substrate Mixture to each well using a BioRAPTR dispenser and incubate the plates at room temperature for 2 hours. Measure fluorescence intensity at 460 and 530 nm emission and 405 nm excitation by an Envision detector. Data is expressed as the ratio of 460nm/530nm emissions. Add 4 uL of Cell-titer Glo to each well using BioRAPTR and incubate the plates at room temperature for 2 hours. Measure fluorescence intensity by a VewLux plate reader.

SMILES	outcome	AC50
CCSC(=O)N1CCCCCC1	inactive	
C=C(C)CN(CC)c1c([N+](=O)[O-])cc(C(F)(F)F)cc1[N+](=O)[O-]	inactive	
Cc1ccc(N=CN(C)C=Nc2ccc(C)cc2C)c(C)c1	inactive	
CO/N=C(/C1=NOCCO1)c1ccccc1Oc1ncnc(Oc2ccccc2Cl)c1F	inactive	
CC1(C)C(C=C(Cl)Cl)C1C(=O)OC(C#N)c1cccc(Oc2ccccc2)c1 (stereo not given)	inactive	
CNC(=O)Oc1cccc2ccccc12	inactive	
COP(=O)(OC)O/C(C)=C/C(=O)N(C)C	inactive	
O=C1C2CC=CCC2C(=O)N1SC(Cl)(Cl)Cl (stereo not given)	inactive	19.5 µM (active)
CCOP(=S)(OCC)Oc1nc(Cl)n(C(C)C)n1	inactive	
C=CCOC(=O)C(C)(C)OC(=O)c1cc(-n2c(=O)cc(C(F)(F)F)n(C)c2=O)ccc1Cl	inactive	
CC1(C)CCC(=Cc2ccc(Cl)cc2)C1(O)Cn1cncn1 (stereo not given)	inactive	
N#Cc1c(Cl)cccc1Cl	inactive	
COC(=O)N(C(=O)N1CO[C@@]2(C(=O)OC)Cc3cc(Cl)ccc3C2=N1)c1ccc(OC(F)(F)F)cc1	inactive	
CC1(C)C(C(=O)OC(C#N)c2cccc(Oc3ccccc3)c2)C1(C)C (stereo not given)	inactive	
CC(C)N1C(=O)c2ccccc2NS1(=O)=O	inactive	
CC1(C)CON(Cc2ccccc2Cl)C1=O	inactive	
CC(C)N1C(=O)N(c2ccccc2)CSC1=NC(C)(C)C	inactive	
CSC(=O)c1c(C(F)F)nc(C(F)(F)F)c(C(=O)SC)c1CC(C)C	inactive	
Cc1c(COC(=O)[C@@H]2[C@H](/C=C(\Cl)C(F)(F)F)C2(C)C)cccc1-c1ccccc1	inactive	
COP(=S)(OC)Oc1ccc([N+](=O)[O-])c(C)c1	inactive	

SMILES	outcome	AC50
Cn1c(-c2ccccc2)cc(-c2ccccc2)[n+]1C	inactive	
CNC(=O)N(C)c1nnc(C(C)(C)C)s1	inactive	
COCC(C)N(C(=O)CCl)c1c(C)csc1C (stereo not given)	inactive	
CCCCC(O)(Cn1cncn1)c1ccc(Cl)cc1Cl (stereo not given)		72.8 µM (active)
COC(=O)NC(=S)Nc1ccccc1NC(=S)NC(=O)OC	inactive	
CC(C)C1(C)N=C(c2ncccc2C(=O)O)NC1=O (stereo not given)	inactive	
CCN(CC)c1nc(C)cc(OP(=S)(OC)OC)n1	inactive	
Clc1nc(Cl)nc(Nc2ccccc2Cl)n1	inactive	
CCCCC(C#N)(Cn1cncn1)c1ccc(Cl)cc1 (stereo not given)	inactive	
Cc1cc(C)nc(Nc2ccccc2)n1	inactive	
CCOc1nc(F)cc2nc(S(=O)(=O)Nc3c(Cl)cccc3Cl)nn12	inactive	
O=P(O)(O)CCCl	inactive	
COC(=O)NS(=O)(=O)c1ccc(N)cc1	inactive	
CN=C=S	inactive	
Nc1c(Cl)c(F)nc(OCC(=O)O)c1Cl	inactive	
COc1ccc(-c2ccccc2)cc1NNC(=O)OC(C)C	inactive	
CCOP(=O)(OCC)Oc1nc(Cl)c(Cl)cc1Cl		38.3 µM (active)
OC(c1ccc(Cl)cc1)(c1ccc(Cl)cc1)C(Cl)(Cl)Cl		89.8 µM (active)
CC(C)Oc1cccc(NC(=O)c2ccccc2C(F)(F)F)c1	inactive	
